In ChEMBL document CHEMBL1961873, “Compounds: GSK PKIS; Assays: Nanosyn kinase panel” (2012):

How the values were obtained:
[1] = molecular target: Tyrosine-protein kinase SYK (Homo sapiens) (UniProt P43405); settings: at 1 µM
[2] = molecular target: T1, Tyrosine-protein kinase Tec (Homo sapiens) (UniProt P42680); settings: at 0.1 µM
T1 sequence (whole entry): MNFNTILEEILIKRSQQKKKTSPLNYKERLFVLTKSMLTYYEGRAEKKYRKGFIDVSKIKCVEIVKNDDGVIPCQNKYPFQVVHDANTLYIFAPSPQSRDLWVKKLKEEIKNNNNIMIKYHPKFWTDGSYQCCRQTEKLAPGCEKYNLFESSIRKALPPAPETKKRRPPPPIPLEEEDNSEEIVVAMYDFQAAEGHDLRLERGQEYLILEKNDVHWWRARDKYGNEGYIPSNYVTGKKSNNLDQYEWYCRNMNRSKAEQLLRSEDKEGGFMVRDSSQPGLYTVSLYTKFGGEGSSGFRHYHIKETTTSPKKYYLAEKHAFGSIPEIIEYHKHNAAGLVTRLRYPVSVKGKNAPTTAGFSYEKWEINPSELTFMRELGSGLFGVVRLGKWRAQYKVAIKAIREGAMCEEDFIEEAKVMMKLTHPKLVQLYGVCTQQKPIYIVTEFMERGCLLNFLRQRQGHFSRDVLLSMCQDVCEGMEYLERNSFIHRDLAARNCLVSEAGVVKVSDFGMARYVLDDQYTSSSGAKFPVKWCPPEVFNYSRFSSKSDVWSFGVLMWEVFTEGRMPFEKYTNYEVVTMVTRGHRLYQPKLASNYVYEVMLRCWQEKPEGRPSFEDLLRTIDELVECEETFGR

[3] = molecular target: T1, Tyrosine-protein kinase Tec (Homo sapiens); settings: at 1 µM
[4] = molecular target: Angiopoietin-1 receptor (Homo sapiens) (UniProt Q02763); settings: at 0.1 µM
Sequence of Angiopoietin-1 receptor (Homo sapiens) (Q02763 whole entry): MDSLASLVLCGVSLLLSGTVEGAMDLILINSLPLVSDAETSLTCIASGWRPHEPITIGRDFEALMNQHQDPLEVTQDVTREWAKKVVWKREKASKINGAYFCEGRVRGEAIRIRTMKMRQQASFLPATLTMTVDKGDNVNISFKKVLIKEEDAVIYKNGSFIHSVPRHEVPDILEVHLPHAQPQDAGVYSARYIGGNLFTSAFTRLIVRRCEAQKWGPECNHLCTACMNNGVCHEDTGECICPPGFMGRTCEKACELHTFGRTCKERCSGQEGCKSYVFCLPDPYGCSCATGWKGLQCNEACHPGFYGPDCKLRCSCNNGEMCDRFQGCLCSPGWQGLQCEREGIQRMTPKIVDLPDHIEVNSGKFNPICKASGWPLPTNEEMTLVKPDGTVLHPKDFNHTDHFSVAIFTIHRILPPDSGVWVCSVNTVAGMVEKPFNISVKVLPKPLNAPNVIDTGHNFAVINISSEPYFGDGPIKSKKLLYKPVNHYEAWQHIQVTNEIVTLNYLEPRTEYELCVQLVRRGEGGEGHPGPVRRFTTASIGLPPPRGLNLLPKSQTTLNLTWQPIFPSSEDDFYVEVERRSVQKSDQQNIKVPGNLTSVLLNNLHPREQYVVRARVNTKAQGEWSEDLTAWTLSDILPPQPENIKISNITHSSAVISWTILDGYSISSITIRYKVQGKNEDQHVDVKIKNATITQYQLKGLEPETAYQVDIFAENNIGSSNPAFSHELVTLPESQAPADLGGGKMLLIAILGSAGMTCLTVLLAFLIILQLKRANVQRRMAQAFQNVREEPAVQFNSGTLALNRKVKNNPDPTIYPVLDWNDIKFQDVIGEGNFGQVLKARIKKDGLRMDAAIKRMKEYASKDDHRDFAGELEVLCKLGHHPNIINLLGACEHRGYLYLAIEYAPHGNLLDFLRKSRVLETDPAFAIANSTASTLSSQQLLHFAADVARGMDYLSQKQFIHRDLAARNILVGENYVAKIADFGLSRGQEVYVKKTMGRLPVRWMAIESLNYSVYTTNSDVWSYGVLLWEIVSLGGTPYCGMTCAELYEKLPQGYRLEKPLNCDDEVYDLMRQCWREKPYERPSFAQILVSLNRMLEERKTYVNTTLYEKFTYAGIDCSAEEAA

[5] = molecular target: Angiopoietin-1 receptor (Homo sapiens) (UniProt Q02763); settings: at 1 µM
[6] = molecular target: T2, Non-receptor tyrosine-protein kinase TNK1 (Homo sapiens) (UniProt Q13470); settings: at 0.1 µM
T2 sequence (whole entry): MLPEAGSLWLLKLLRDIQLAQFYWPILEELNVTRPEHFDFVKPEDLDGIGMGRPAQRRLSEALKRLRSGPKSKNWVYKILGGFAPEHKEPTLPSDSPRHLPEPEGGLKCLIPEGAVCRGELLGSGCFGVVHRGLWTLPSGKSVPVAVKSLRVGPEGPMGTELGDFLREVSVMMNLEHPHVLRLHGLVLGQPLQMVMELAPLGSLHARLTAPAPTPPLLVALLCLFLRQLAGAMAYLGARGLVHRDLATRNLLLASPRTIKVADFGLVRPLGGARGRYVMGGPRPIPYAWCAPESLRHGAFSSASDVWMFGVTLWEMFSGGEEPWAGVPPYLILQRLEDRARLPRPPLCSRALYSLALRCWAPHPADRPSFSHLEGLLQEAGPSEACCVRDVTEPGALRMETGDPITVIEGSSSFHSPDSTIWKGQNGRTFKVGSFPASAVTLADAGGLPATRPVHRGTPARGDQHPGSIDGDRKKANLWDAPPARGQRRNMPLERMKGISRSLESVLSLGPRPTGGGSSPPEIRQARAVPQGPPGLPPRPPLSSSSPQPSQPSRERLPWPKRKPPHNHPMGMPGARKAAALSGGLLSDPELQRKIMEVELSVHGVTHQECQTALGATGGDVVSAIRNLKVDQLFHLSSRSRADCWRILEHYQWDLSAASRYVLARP

[7] = molecular target: T2, Non-receptor tyrosine-protein kinase TNK1 (Homo sapiens); settings: at 1 µM
[8] = molecular target: Activated CDC42 kinase 1 (Homo sapiens) (UniProt Q07912); settings: at 0.1 µM
Sequence of Activated CDC42 kinase 1 (Homo sapiens) (Q07912 whole entry, looked up): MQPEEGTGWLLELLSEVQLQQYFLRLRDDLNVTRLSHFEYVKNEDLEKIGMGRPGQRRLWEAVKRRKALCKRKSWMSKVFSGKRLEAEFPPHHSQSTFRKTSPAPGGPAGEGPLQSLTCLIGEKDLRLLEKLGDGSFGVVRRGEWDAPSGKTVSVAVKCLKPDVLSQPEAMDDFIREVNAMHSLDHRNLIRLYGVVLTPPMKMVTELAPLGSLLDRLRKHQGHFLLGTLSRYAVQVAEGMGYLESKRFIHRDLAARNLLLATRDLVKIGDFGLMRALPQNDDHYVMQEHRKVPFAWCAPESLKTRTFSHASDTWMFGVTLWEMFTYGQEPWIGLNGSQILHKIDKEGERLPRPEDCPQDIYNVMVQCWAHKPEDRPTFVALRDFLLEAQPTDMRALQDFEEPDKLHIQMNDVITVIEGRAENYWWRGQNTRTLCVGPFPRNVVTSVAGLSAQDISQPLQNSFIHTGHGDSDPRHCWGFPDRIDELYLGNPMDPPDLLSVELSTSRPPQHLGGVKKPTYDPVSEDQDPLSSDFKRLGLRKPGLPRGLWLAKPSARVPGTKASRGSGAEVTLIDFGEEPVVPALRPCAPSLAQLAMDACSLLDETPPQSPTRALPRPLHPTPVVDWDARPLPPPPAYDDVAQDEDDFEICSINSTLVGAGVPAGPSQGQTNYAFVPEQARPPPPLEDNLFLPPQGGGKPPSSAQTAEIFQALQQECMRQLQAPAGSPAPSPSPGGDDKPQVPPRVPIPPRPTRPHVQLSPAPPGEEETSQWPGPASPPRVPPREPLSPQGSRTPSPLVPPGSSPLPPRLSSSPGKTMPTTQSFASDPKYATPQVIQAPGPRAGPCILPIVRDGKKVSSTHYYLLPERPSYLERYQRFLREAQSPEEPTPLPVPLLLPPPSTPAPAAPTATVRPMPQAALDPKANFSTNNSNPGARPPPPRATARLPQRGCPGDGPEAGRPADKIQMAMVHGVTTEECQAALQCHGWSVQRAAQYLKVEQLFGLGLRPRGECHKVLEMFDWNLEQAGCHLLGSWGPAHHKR

[9] = molecular target: Activated CDC42 kinase 1 (Homo sapiens) (UniProt Q07912); settings: at 1 µM
[10] = molecular target: High affinity nerve growth factor receptor (Homo sapiens) (UniProt P04629); settings: at 0.1 µM;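 note: each value is a mean of replicate percent inhibition readings against TRKA kinase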
Sequence of High affinity nerve growth factor receptor (Homo sapiens) (P04629 33-796 limits assumed): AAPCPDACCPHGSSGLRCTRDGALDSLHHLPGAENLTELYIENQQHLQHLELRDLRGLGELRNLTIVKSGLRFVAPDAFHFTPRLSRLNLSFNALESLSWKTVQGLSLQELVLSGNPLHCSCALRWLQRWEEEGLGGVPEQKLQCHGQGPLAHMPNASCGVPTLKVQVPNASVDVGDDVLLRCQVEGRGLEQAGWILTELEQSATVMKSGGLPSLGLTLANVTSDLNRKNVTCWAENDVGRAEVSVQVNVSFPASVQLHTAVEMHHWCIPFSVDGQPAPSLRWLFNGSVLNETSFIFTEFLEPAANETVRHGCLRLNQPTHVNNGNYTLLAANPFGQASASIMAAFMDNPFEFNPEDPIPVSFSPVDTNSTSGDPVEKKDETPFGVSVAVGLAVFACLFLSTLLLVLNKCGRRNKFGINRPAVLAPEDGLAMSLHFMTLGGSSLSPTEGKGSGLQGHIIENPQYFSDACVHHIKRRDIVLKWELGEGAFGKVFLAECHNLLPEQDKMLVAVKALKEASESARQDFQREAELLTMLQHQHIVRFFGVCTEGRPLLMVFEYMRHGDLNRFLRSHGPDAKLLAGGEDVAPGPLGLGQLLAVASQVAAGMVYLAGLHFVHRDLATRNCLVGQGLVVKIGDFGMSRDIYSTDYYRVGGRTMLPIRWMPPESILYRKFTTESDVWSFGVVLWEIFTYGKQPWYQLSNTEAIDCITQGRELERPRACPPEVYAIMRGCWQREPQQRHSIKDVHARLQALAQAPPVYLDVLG

SMILES | inhibition [1] | inhibition [2] | inhibition [3] | inhibition [4] | inhibition [5] | inhibition [6] | inhibition [7] | inhibition [8] | inhibition [9] | inhibition [10]
Nc1nccc(C#Cc2cncnc2Nc2ccc(OCc3cccc(F)c3)c(Cl)c2)n1 | -0.63% | 5.34% | 13.6% | 4.38% | 3.5% | 5.1% | 8.89% | 1.73% | 3.21% | 4.45%
NS(=O)(=O)c1ccc(Nc2cc(-c3cccc(O)c3)n[nH]2)cc1 | -0.51% | 5.22% | 5.56% | 4.05% | 3.13% | 4.11% | 7.43% | 1.36% | 2.01% | 4.76%
COc1cc2ncnc(Nc3ccc(C)c(O)c3)c2cc1OC | 0.27% | 11.1% | 36.6% | 3.58% | 17.7% | 5.34% | 23.8% | 1.4% | 5.7% | 1.85%
COc1cc(/C=N/Nc2ncnc3c2cnn3C(C)C)ccc1O | 35.4% | 3.27% | 13.6% | 0.88% | 12.2% | 1.37% | 7.79% | 0.51% | 5.5% | 1.66%
CCCN1CCCC(c2ccc(Nc3nc(Nc4cc(F)ccc4C(N)=O)c4cc[nH]c4n3)c(OC)c2)C1 (stereo not given) | 75.8% | 4.67% | 9.82% | 4% | 4.28% | 41.2% | 81% | 5.79% | 41.1% | 3.35%
COc1ccc2ncnc(Nc3ccc(OCc4ccccc4)cc3)c2c1 | -1.05% | 2.8% | 4.49% | 2.79% | 5.45% | 2.34% | 12.3% | 0.68% | 1.66% | 0.33%
COc1cccc(-n2ncc3c(N/N=C/c4ccc(S(C)(=O)=O)cc4)ncnc32)c1 | -1.66% | -0.19% | 10.4% | 7.64% | 31.4% | 10.4% | 20% | 1.34% | 1.96% | 4.94%
N#Cc1cccc(Nc2nccc(-c3cnn4ncccc34)n2)c1 | 53.2% | 8.87% | 39.3% | 3.66% | 18.6% | 11.9% | 52.3% | 2.35% | 11.7% | 15.4%
NC(=O)c1sc(-n2cnc3ccccc32)cc1OCc1ccccc1Br | -0.37% | 4.6% | 4.76% | 2% | 6.42% | 2.8% | 18.9% | 0.68% | 1.87% | 1.54%
O=C1Nc2ccc(-c3cccnc3)cc2C1=Cc1cc(Br)c(O)c(Br)c1 | -2.96% | 3.68% | 8.99% | 1.2% | 2.63% | 52.5% | 80.6% | 1.09% | 3.05% | 4.7%
CN(C)c1cc2c(Nc3ccc4c(cnn4Cc4ccccc4)c3)ncnc2cn1 | 0.09% | 3.97% | 9.92% | 2.74% | 5.29% | 3.66% | 14.7% | 0.72% | 1.68% | 1.75%
CN(C)C(=O)O[C@H]1CN[C@H](C#Cc2cc3ncnc(Nc4ccc(OCc5cccc(F)c5)c(Cl)c4)c3s2)C1 | -0.76% | 3.98% | 6.52% | 2.98% | 5.32% | 1.02% | 12% | 1.42% | 1.79% | 2.9%
c1ccc(Nc2ncc(-c3ccccc3)o2)cc1 | 3.14% | 4.25% | 8.61% | 3.52% | 3.99% | 5.05% | 9.74% | 1.38% | 0.93% | 0.26%
Cc1cc(Cl)cc2c1NC(=O)C2=NNc1ccc(S(N)(=O)=O)cc1 | 0.95% | 2.23% | 1.43% | 2.08% | 2.32% | -0.6% | 7.55% | 0.54% | 1.92% | -1.82%
NS(=O)(=O)c1cccc(-c2cc3ccncc3cc2OCc2ccccc2)c1 | -1.17% | 5.34% | 8.79% | 4.31% | 7.65% | 1.24% | 4.7% | 0.71% | 1.65% | 1.41%
Cc1nc(-c2ccccc2)n2nc(NCCCN3CCOCC3)ncc12 | 3.52% | 2.69% | 3.32% | 4.19% | 5.74% | 1.98% | 2.53% | 0.58% | 1.15% | 0.31%
NS(=O)(=O)c1ccc(NC=C2C(=O)Nc3ccc4ncsc4c32)cc1 | 3.68% | 5.73% | 22.4% | 1.88% | 19.6% | 15.6% | 53.1% | 1.41% | 9.93% | 15.9%
